Reference: PubChem BioAssay

Target: NADPH oxidase 4 (Homo sapiens) (UniProt Q9NPH5)
Test: compounds shifting NOX4 Amplex Red fluorescence – cell-based, HEK293-NOX4, tetracycline-induced, NOX inhibitor project, primary screen (AID 1160)
Settings: HEK293-NOX4, Amplex Red H2O2 fluorescence, 45 min; higher = more signal, called active from +8 up or from −8 down

NADPH oxidase 4 (Homo sapiens), sequence (Q9NPH5 whole entry, looked up): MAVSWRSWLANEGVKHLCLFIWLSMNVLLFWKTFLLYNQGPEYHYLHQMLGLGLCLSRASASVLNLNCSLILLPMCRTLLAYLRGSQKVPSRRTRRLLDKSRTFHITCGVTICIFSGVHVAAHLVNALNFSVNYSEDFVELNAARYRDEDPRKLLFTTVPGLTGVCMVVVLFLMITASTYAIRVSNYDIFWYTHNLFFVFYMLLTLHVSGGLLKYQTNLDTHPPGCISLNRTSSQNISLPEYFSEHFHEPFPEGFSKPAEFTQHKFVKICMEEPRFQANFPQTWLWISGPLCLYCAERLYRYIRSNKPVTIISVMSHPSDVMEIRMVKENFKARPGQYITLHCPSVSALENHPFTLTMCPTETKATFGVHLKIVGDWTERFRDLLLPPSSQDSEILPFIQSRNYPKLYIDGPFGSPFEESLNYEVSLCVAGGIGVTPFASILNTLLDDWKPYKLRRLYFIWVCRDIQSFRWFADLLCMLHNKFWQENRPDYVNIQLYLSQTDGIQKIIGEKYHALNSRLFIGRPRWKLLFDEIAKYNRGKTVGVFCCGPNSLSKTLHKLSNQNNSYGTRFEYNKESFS

z-score, inactive:
CC(c1ccccc1)C(O)C1C=CC2C(=O)N(C)C(=O)C2N1Nc1ccccc1 (stereo not given) -3.77
Cc1ccc(N2C(=O)c3ccccc3[C@@H](C(=O)NCCCN(C)C)[C@@H]2c2ccc(CO)cc2)nc1 0.115
CCCCC(CC)C(O)C1C=CC2C(=O)N(C)C(=O)C2N1Nc1ccccc1 (stereo not given) -3.67
C=CCNC(=O)[C@@H]1[C@H]2C(=O)O[C@H](c3ccccc3)[C@H](c3ccccc3)N2[C@H](c2ccc(O)cc2)[C@@]12C(=O)N(C(=O)OCCOC)c1ccc(C#CC3=CCCCC3)cc12 0.339
NCCCCCCNC(=O)[C@@H]1C[C@@H]2C(=O)N[C@@H](CCCCN)C(=O)N2[C@@H]1c1ccc(O)cc1 -1.06
Cc1ccc(C(C)CC(O)C2C=CC3C(=O)N(c4ccccc4)C(=O)C3N2Nc2ccccc2)o1 (stereo not given) -5.71
COCCOC(=O)N1C(=O)[C@@]2(c3cc(C#CC4(O)CCCCCC4)ccc31)[C@H](C(=O)N1CCc3cc(OC)c(OC)cc3C1)[C@H]1C(=O)O[C@H](c3ccccc3)[C@H](c3ccccc3)N1[C@@H]2c1ccc(OCCO)cc1 0.614
COC(=O)[C@@]1(Cc2ccc(OC)cc2)[C@H]2c3cc(C(=O)N(C)C)n(Cc4ccc(OC(F)(F)F)cc4)c3C[C@H]2CN1C(=O)c1ccccc1 -0.787
CCCCCN1CC=CC23O[C@@H]4C=CCCOC(=O)C4[C@H]2C(=O)N(CCCCCCO)[C@@H]3C1=O (stereo not given in full) -0.0418
COCCOC(=O)N1C(=O)[C@@]2(c3cc(C#CC4=CCCCC4)ccc31)[C@H](c1ccccc1OCCO)N1[C@H](c3ccccc3)[C@H](c3ccccc3)OC(=O)[C@H]1[C@@H]2C(=O)N1CCN(c2ncccn2)CC1 0.868
NC(=O)[C@@]1(Cc2ccccc2)COC(c2ccc(OCCCO)cc2)=N1 -1.4
N#Cc1ccc(NN2C(C(O)c3ccc(Br)cc3)C=CC3C(=O)N(c4ccccc4)C(=O)C32)cc1 (stereo not given) -4.29
CCOC(=O)C[C@H]1[C@H](OC(=O)c2ccccc2-c2ccccc2)[C@@H](NC(=O)c2ccc3ccccc3c2)c2cc(OCCCO)ccc2N1C(=O)c1ccccc1 0.89
O=C1NC(=O)C2C1C=CC(C(O)c1ccco1)N2Nc1ccc(Cl)cc1Cl (stereo not given) -5.58
C=CCOC(=O)[C@@]1(Cc2ccccc2)C[C@H]2CO[C@H](c3ccc(OC)cc3)N2C1=O -0.213
COCCCNC(=O)[C@@H]1c2ccccc2C(=O)N(C(C)C)[C@H]1c1ccc(CO)cc1 -0.904
COC(=O)C1=CC(CCCO)=CC(c2cccs2)N(Cc2cccc(OC(F)(F)F)c2)C=C1C(=O)OC (stereo not given) -0.436
[N-]=[N+]=Nc1ccccc1C[C@]1(C(=O)NCC(O)CO)COC(c2ccc(OCCCO)cc2)=N1 (stereo not given in full) 0.179
COc1cccc(C)c1NC(=O)O[C@H]1[C@H](OC(=O)Nc2ccc3c(c2)OCO3)[C@@H](OC(=O)Nc2ccc3c(c2)OCO3)[C@@H](OC)O[C@@H]1CO -0.747
CCCCCCCCCCC(O)C1C=CC2C(=O)N(c3ccccc3)C(=O)C2N1Nc1ccc(C#N)cc1 (stereo not given) 0.0477
Cc1ccc(F)cc1S(=O)(=O)N[C@@H]1CCN(Cc2ccc(Br)cc2)C1 -0.846
C=CC[C@]1(C(=O)N2CCCCC2)N=C(c2ccc(OCCCO)cc2)O[C@H]1c1ccccc1CN=[N+]=[N-] -0.616
COCC(=C=CC[C@H](O)c1ccc(CO)o1)CCO -0.177
O=C(c1ccccc1)N1C(=O)[C@]2(Cc3ccccc31)N=C(c1ccc(OCCCO)cc1)O[C@@H]2c1ccccc1 -0.703
C[N+](C)(C)CCCCCCNC(=O)[C@@H]1C[C@@H]2C(=O)N3CCC[C@H]3C(=O)N2[C@@H]1c1ccc(O)cc1 0.375
C=CCC(OC(C)=O)[C@@H]1[C@@H](N(Cc2ccc(-c3ccccc3)cc2)C(=O)c2ccc(-c3ccccc3)cc2)c2cc(OCCCO)ccc2N1C(=O)c1ccc2ccccc2c1 (stereo not given in full) 0.987
CCOC(=O)C1=C[C@@H](C(C)(C)C)N(S(=O)(=O)c2ccc(C)cc2)[C@H]1c1cccc2ccccc12 0.13
O=C1CS(=O)(=O)C(c2cccc([N+](=O)[O-])c2)N1c1ccccc1 (stereo not given) 0.38
COC(=O)[C@@]1(Cc2ccc(F)cc2)[C@H]2c3cc(C(=O)N4CCCC4)n(CCc4c[nH]c5ccccc45)c3C[C@H]2CN1C(=O)c1ccccc1 0.988
COc1ccc(CCNC(=O)[C@@]2(c3ccc([N+](=O)[O-])cc3)CC(=O)N(C3CCCCC3)[C@@H]2c2ccc(CO)cc2)cc1 0.479
O=C(O)[C@@H]1[C@@H]2C(=O)N(c3ccccc3)C(=O)[C@@H]2C[C@@H]1Sc1ccccc1 -0.541
C=CC[C@@H](OC(=O)Nc1ccc(SC)cc1)c1ccc(O)c(F)c1 -2.85
COCCOC(=O)N1C(=O)[C@@]2(c3cc(C#CC4=CCCCC4)ccc31)[C@H](C(=O)Nc1nc3ccccc3s1)[C@H]1C(=O)O[C@H](c3ccccc3)[C@H](c3ccccc3)N1[C@@H]2c1ccc(O)cc1 -0.44
CC(C)C[C@@H]1NC(=O)[C@@H]2C[C@H](C(=O)NCCCCCCN)[C@H](c3cccc(OCCO)c3)N2C1=O 1.36
COCCOC(=O)N1C(=O)[C@@]2(c3cc(C#CCNC(N)=O)ccc31)[C@H](C(N)=O)[C@H]1C(=O)O[C@H](c3ccccc3)[C@H](c3ccccc3)N1[C@@H]2c1ccccc1OCCO 1.37
